In all, about 35,000 sequences were measured (“fluorescence intensity (a.u.)”: median about 10,000, highest 2% from about 52,000 on). Only a selection was taken, and the highest values are over-represented in it overall.
Molecular target: T1, OsWOX13 (Oryza sativa, UniProt Q5QMM3 1-267)
T1 sequence: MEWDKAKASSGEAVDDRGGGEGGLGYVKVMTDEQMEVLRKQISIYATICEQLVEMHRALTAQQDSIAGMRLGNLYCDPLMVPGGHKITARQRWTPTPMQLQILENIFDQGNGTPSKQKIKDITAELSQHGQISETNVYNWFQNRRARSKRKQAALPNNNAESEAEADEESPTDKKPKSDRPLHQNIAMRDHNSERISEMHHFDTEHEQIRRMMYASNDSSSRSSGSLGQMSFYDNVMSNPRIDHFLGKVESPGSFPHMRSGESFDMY
Experiment: protein-binding microarray (RPBM); PBS, 2% BSA, 51.3 ng/ul salmon testes DNA, 50 uM zinc acetate, 200 nM TF, 25 C, 1 h; high values mean tight binding
Conditions: protein: recombinant; tags: N-terminal polyhistidine and DsRed monomer fusion (pET32a); label: CyDye5-dUTP incorporated in the synthesized complementary strand; 3' TTTTT single-stranded linker to array surface; dsDNA, one strand shown
Method in brief: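 In PBS with 2% BSA, salmon testes DNA and 50 µM zinc acetate, 200 nM protein was incubated on a custom Agilent array at 25 °C for 1 h and then washed off. The array had been made double-stranded by primer extension with Cy5-dUTP and blocked with 2% BSA. The proteins were transcription factors fused N-terminally to polyhistidine and DsRed, expressed in E. coli BL21-CodonPlus and purified on Ni–NTA. The binding signal is per-feature fluorescence intensity (arbitrary units) from an Axon 4000B scanner.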

Sequence | binding signal
TAGCTAATTCTTAATTAATTATACGCTAATGAATCACTTTCGGAGTCACCTAGTGCAG | 23900 fluorescence intensity (a.u.)
CTTTGATTACATCAAGCCACTGAATTATCAGTTATAATCTCGGAGTCACCTAGTGCAG | 23100 fluorescence intensity (a.u.)
TATAATAATTAAAACTCAATCAATCATACGTTAATAGCACCGGAGTCACCTAGTGCAG | 20000 fluorescence intensity (a.u.)
CATCAATTAATTGACATGATACTATCTACCTTGCGTGTCGCGGAGTCACCTAGTGCAG | 65000 fluorescence intensity (a.u.)
GATGATGTGACTGAAAAGTTGTATGTGTATGACATATTGACGGAGTCACCTAGTGCAG | 11500 fluorescence intensity (a.u.)
ACCAAGTAATTGATATCTAGAAATCCGATACCTAGTACCACGGAGTCACCTAGTGCAG | 55000 fluorescence intensity (a.u.)
TCCACAATTTGCTAATCATATTTCTGTTGATAATGATAATCGGAGTCACCTAGTGCAG | 7820 fluorescence intensity (a.u.)
TACTCTTAGATTGAACAGGCTTCTGGCTCAAAACTTTTGACGGAGTCACCTAGTGCAG | 8550 fluorescence intensity (a.u.)
AAATGATTGAATCCTAGAAACTCTGACCTATACAAGTGGTCGGAGTCACCTAGTGCAG | 60500 fluorescence intensity (a.u.)
TTGGATTAGAATTTAATTTGAAGACGACATCCATTGGATACGGAGTCACCTAGTGCAG | 28700 fluorescence intensity (a.u.)
TATAATTTAAATTCAAATTTGAATCGGGTATGTAAACTTTCGGAGTCACCTAGTGCAG | 15500 fluorescence intensity (a.u.)
TACTCCTGTTGATAGGTATATTGATCTGAATCATCTGGTACGGAGTCACCTAGTGCAG | 3790 fluorescence intensity (a.u.)
GAACCTTTTGATTGATTCTCGTCCTACACGCTTGAAGGCGCGGAGTCACCTAGTGCAG | 38200 fluorescence intensity (a.u.)
AACAGTTCTGCTGAACCTCTTTTGCCTGCCCAAATCAAAACGGAGTCACCTAGTGCAG | 7650 fluorescence intensity (a.u.)
CTATTGATTTCTGCTGCTACTTTTCTATACTGTATTTTGTCGGAGTCACCTAGTGCAG | 15500 fluorescence intensity (a.u.)
CTTAACTGTAACACTATTGCGTTGATTACTTCTACTTATTCGGAGTCACCTAGTGCAG | 15200 fluorescence intensity (a.u.)
CAGGTGTGATTGAAGTGATGTACTCAACTTACACCCGGGCCGGAGTCACCTAGTGCAG | 54400 fluorescence intensity (a.u.)
TAGCTGATTATTACAGATGTTGGAGGATGAATAATTGTGACGGAGTCACCTAGTGCAG | 13500 fluorescence intensity (a.u.)
CACTGATTTTGATAGTTGAGGGACCCGTTGTATTTGATTTCGGAGTCACCTAGTGCAG | 21500 fluorescence intensity (a.u.)
GCCTAAGATAATTGATAAGAGTGCTTAAAGTGTACAACCGCGGAGTCACCTAGTGCAG | 37500 fluorescence intensity (a.u.)
GGGAGAGAATGTGCTAATTAATTGCATGCATGCATGCACGCGGAGTCACCTAGTGCAG | 12000 fluorescence intensity (a.u.)

Sequence | binding signal
TTGTATAAATGAGCTATCAGATTGGCTATAGATAAATTGGCGGAGTCACCTAGTGCAG | 12000 fluorescence intensity (a.u.)
TTCACTAATCAATCAACTTAATTTGCTCTGTCAATGTGCACGGAGTCACCTAGTGCAG | 61700 fluorescence intensity (a.u.)
TTTGCCGCTGAGTAATTAAATTGTCTACTTACAAATCCTCCGGAGTCACCTAGTGCAG | 3590 fluorescence intensity (a.u.)
GATGAAACATTTGACATGAACTAAATTTTGTTCGGCAGTTCGGAGTCACCTAGTGCAG | 5180 fluorescence intensity (a.u.)
GCCAACCTTATAGCTAATTATTATATATATTGACTTTAAGCGGAGTCACCTAGTGCAG | 4860 fluorescence intensity (a.u.)
CTAAAATTTAATTAATCATACGACAGTGAATTTCTCATTTCGGAGTCACCTAGTGCAG | 20300 fluorescence intensity (a.u.)
TTTTGTAACTGATCGTTATTAGATCGGATTTGTTCATTGTCGGAGTCACCTAGTGCAG | 3360 fluorescence intensity (a.u.)
AAAATTTGTCAATAAATATATAGGCAGTCCCGGTCCGTTCCGGAGTCACCTAGTGCAG | 4490 fluorescence intensity (a.u.)
GGCTTTCCAGTTGATAAATCAATCATCATCCCCTTGATCGCGGAGTCACCTAGTGCAG | 8410 fluorescence intensity (a.u.)
CTTATAATTGATTTATAGTCTGTCATTGTATCTGCTCTTACGGAGTCACCTAGTGCAG | 65100 fluorescence intensity (a.u.)
TGTGTGTGTTTTAATTAATTAACATTTATATAAATATGAACGGAGTCACCTAGTGCAG | 14100 fluorescence intensity (a.u.)
GATTTAATGGATCACCTGCTATTACAGATTCCTTCAGTTGCGGAGTCACCTAGTGCAG | 4210 fluorescence intensity (a.u.)
CTTTTAAATGTAGTATAATTATATTATAACTAATAACTAGCGGAGTCACCTAGTGCAG | 18300 fluorescence intensity (a.u.)
TTCTCATTTTATTTAATTTAAAAGTAATTTATTACATGTTCGGAGTCACCTAGTGCAG | 11600 fluorescence intensity (a.u.)
ATTAAGATTGATTAATTGTTGCTTGGTTAATAGCCACTTACGGAGTCACCTAGTGCAG | 47500 fluorescence intensity (a.u.)
TGATCTAATCAATGACAGCGACTTGGTTCCATGTTCTTCCCGGAGTCACCTAGTGCAG | 12300 fluorescence intensity (a.u.)
TGCCGATTGATCTTTTATCCTTTGGGGCATATGCTCGAGTCGGAGTCACCTAGTGCAG | 24400 fluorescence intensity (a.u.)
ACTTAATTAATTACGTGTTAATGGACTGCTCCGTTTTCCGCGGAGTCACCTAGTGCAG | 65500 fluorescence intensity (a.u.)
TGCATTGATTTGGTATAATTGACCATGCTTTGCGATGCAACGGAGTCACCTAGTGCAG | 57700 fluorescence intensity (a.u.)
TAGAAGATAGATTGATTGATTGATATATACTATCTCTATACGGAGTCACCTAGTGCAG | 52600 fluorescence intensity (a.u.)
ATGTGCTAATGATGGATTAATTACGCTTAATAAATTCGTCCGGAGTCACCTAGTGCAG | 28000 fluorescence intensity (a.u.)
